Pf Dd2 growth – qHTS Primary assay for Inhibitors of Plasmodium falciparum Dd2 growth in vitro; P. falciparum Dd2 growth, SYBR Green, 72 h; Potency, µM (highest dose often 28.9 µM), inactives show top-dose activity, negative = inhibition, usual class: inhibitors; actives 4.3% (n = 120,000); active = well fitted inhibition curve with a large enough effect;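 also: plate controls were DMSO vehicle for no effect and reference drug for full effect; nearly all actives have a fitted effect of over 65% in size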
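Readout: SYBR Green fluorescence, 485 nm excitation, 535 nm emission, after ~16 h lysis at 37C. Before that, Dd2-infected red cells (2.5% hematocrit) grew 72 h with compound, 29 uM top final concentration.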
The depositor's hits bear a star; i = inactive; ! = not confirmed by another sample; [ ] = remark or other dose. This excerpt belongs to a sample that is enriched for hits. Potency is read from the fitted curve at half-maximal effect.

SMILES | Pf Dd2 growth
COCCNC(=O)C[C@@H]1C[C@@H](C(C)C)[C@H](CNC(=O)CCC(=O)O)C=C1C | 5%[44.1 µM]
C=CCOC(=O)Nc1nc2c(s1)C[C@@H]1[C@](C)(CO)[C@H](O)CC[C@@]1(C)[C@@H]2CC(=O)NC(C)C | -9%
CN1C(=O)Cc2cc(S(=O)(=O)CCC(=O)Nc3ccc(F)c(Cl)c3)ccc21 | -16%
COc1ccccc1-c1ncc2c(n1)OCCN(Cc1ccc(F)cc1F)C2=O | i
Cc1ccc(CN2CC(Oc3ccccc3C(=O)NC3CC3)C2)o1 | -16%
CCN(CC)c1cc(CCC(=O)O)ccn1 | 53%
Cc1nn(-c2ccccc2)c2sc(C(=O)Nc3ccc(Cl)cc3Cl)cc12 | 4%
CC(C)OCCCNC(=O)Cc1ccc(NC(=O)N2CCCCc3ccccc32)cc1 | 29%
O=C(Cc1ccccc1F)N1CCC2(CC1)CC(OCC1CC1)CCO2 (stereo unspecified) | 35%
COc1ccccc1CNC(=O)c1ccc2nc(-c3ccccc3)c(-c3ccccc3)nc2c1 | 51%
O=C(O)CCC(=O)N1Cc2[nH]cnc2C[C@H]1c1nc(-c2ccc(OC(F)(F)F)cc2)no1 | 6%
O=C(CCc1nc(C2CCOCC2)n[nH]1)N1CCCCCC1 | -5%
Cn1c(SCC(=O)Nc2nc3ccccc3s2)ncc(C(=O)Nc2ccc(F)cc2)c1=O | 24%
COc1ccc(CNC(=O)C(=O)Nc2ccccc2OC)cc1 | 7%
Cc1cc(NC(=O)CSc2nc(-c3ccccc3F)nc3c2c(=O)n(C)c(=O)n3C)no1 | 7%
Cc1ccc(N2CCN(c3nc4ccc(C(=O)c5ccccc5)cc4n4cnnc34)CC2)c(C)c1 | 15%
COc1ccc(OC)c(NC(=O)c2c(NCc3cccs3)sc3c2CCCCC3)c1 | 8.9µM*
NCc1ccc(-c2nc(C3CCOC3)nn2Cc2ccccc2)cc1 (stereo unspecified) | 4.5µM*
CC(Cc1cnccn1)NC(=O)c1ccc2nc(-c3ccc(F)cc3)cn2c1 (stereo unspecified) | -17%
O=C(c1ccc2c(c1)N(Cc1ccc(Cl)cc1)C(=O)c1ccccc1S2(=O)=O)N1CCc2ccccc21 | i
CC1CN(C(=O)N2CCC(C(=O)NCCC3=CCCCC3)CC2)c2ccccc2O1 (stereo unspecified) | -11%
CN1CCC2(CCC1=O)CN(C(=O)c1nn(C)c3c1CCCC3)CCN2C (stereo unspecified) | -14%
C=CCCC(CN1CCSCC1)Oc1ncc(CC)cn1 (stereo unspecified) | -14%
Cc1cc(NC(=O)c2ccc3c(c2)N(C)C2CCCCCN2C3=O)ccc1Cl (stereo unspecified) | i
COc1ccc(-c2nccc3c(=O)cc(N4CCOCC4)oc23)cc1OC | -4%[44.1 µM]
SMILES | Pf Dd2 growth
Cc1c(C(=O)OCCOc2ccccc2)[nH]c2c1C(=O)CC(c1ccc(C(C)(C)C)cc1)C2 (stereo unspecified) | 4µM*
COc1ccc(Cn2ccc3nc(C)c(C(=O)N4CCN(c5ccccc5)CC4)cc3c2=O)cc1 | 14%
O=C(Cc1ccc2c(c1)OCO2)NCc1cccnc1N1CCOCC1 | -4%
Cc1cc(NC(=O)CCCn2c(C)c3cnn(-c4ccccc4)c(=O)c3c2C)ccc1Br | 11µM*
Cc1c(C(=O)NCc2ccccc2Cl)sc2nc(-c3ccc(F)cc3)cn12 | i
CN1c2cc(C(=O)NCc3ccc(Cl)cc3)ccc2C(=O)N2CCCCC21 (stereo unspecified) | i
Cc1nn(-c2ccccn2)c(C)c1[C@@H]1C=C[C@@H](NC(=O)CCC(=O)O)C1 | i
O[C@H]1CC[C@@H](Cc2cc(COc3ccccc3)on2)O[C@@H]1CNCc1cccc(Cl)c1 | 1.3µM*
COCCNC(=O)Cc1ccc(N(Cc2cccc(F)c2)C(=O)c2ccco2)cc1 | i
CCCCN(C)CC(O)Cn1cc(/C=C/C(=O)c2ccc(C)cc2)c2ccccc21 (stereo unspecified) | 2.5µM*
CC(=O)c1ccc(NC(=O)c2cc3c(n2C)CCN(Cc2ccccc2)C3)cc1 | i
CCOCC(=O)N1CCn2nc(Cc3ccccc3)cc2C1 | 4%
COc1ccccc1NC(=O)c1c(NC(=O)c2ccccc2Cl)sc2c1CCC2 | -14%
CN1CCC(C(=O)N2Cc3ccccc3CC3(CCCCN3CC3CCNCC3)C2)CC1 (stereo unspecified) | 18%
O=C(Cc1c(F)cccc1Cl)NC1CCN(c2cc(-c3ccc(F)cc3)[nH]n2)CC1 | i
Cc1ccc(C(C)C)c(OCCSc2nc(-c3ccccc3F)nc3cc(=O)[nH]n23)c1 | i
COC[C@@H]1CN(C(=O)c2cc(Cl)ccc2F)C[C@H]1C(N)=O | 7%
O=C(N[C@H]1CCN2C(=O)c3ccc(Cl)cc3NC(=O)[C@H]12)c1cccs1 | -18%[44.1 µM]
O=C(NCc1ccc(F)cc1)C1CCc2nnc(-c3ccc(Cl)cc3Cl)n21 (stereo unspecified) | 3.2µM*
Cc1cnc(CC2CCN(C(=O)C(C)C)C2)n1C(C)C (stereo unspecified) | -16%
Cc1c(C(=O)Nc2cc(F)ccc2F)sc2nc(-c3ccc(F)cc3)cn12 | i
COc1ccc(-c2cc(C(F)(F)F)n3nc(C(=O)Nc4cccc(Cl)c4C)cc3n2)cc1 | 39%
CC1=C[C@@H](CNCc2ccc(Cl)cc2)[C@H](C(C)C)C[C@H]1Cc1nnc(-c2cncn2C)o1 | 4µM*
O=C(Nc1ccc(Cl)cc1)c1ccc(Cn2ccn3nc4c(c3c2=O)CCCC4)cc1 | 8.9µM*
COCCNC(=O)CCn1c(=O)[nH]c2cc(OC)c(OC)cc2c1=O | -15%
SMILES | Pf Dd2 growth
Cc1ccc(C(=O)NCc2nnc3c(-c4nc(C5CC5)no4)cccn23)cc1C | -13%
COc1cccc(CCC(=O)N2CCC3(CC2)N(c2ccccc2)C(=O)CS3(=O)=O)c1 | i
Cc1c(C(=O)OC2CCCC2)[nH]c2c1C(=O)CC(c1ccc(Cl)cc1)C2 (stereo unspecified) | -14%
N#Cc1cccc(CN2CC[C@@H]3OCC(=O)N(Cc4c[nH]c5ccccc45)[C@H]3CC2)c1 | i
c1cnc2nc(-c3c[nH]c4ncccc34)[nH]c2c1 | 25µM*!
Cc1nc2nc(C)c(CCC(=O)NCCc3ccccc3)c(C)n2n1 | i
COCCNC(=O)[C@@H]1C[C@H](Oc2cccnc2)CN1C(=O)CC1CCN(C(C)=O)CC1 | 2%
O=C(NCc1ccncc1)c1coc(CN2CCN(C/C=C/c3ccccc3)CC2)n1 | i
CCOc1ccccc1CN1CCc2nc(N3CCOCC3)[nH]c(=O)c2CC1 | 25%[5.79 µM]
CCOc1cc(-c2nc(-c3ccc(Br)cc3)no2)cc(OCC)c1OCC | 0%
Cc1ccc([S+](=O)([O-])c2nnn3c2nc(NCc2ccncc2)c2ccccc23)cc1 | 7%
Cc1c(C(C)NC(=O)C2(c3ccc(Cl)cc3)CCC2)cnn1-c1ccccn1 (stereo unspecified) | -6%
O=C1NC2(CCCN(C(=O)c3ccccn3)C2)Oc2ccccc21 (stereo unspecified) | 1%[44.1 µM]
Cc1cc(Cl)ccc1-n1nc(C)c([C@@H]2C=C[C@@H](NC(=O)c3ccc(N(C)C)cc3)C2)c1C | 10µM*
CCCc1nnsc1C(=O)N[C@@H]1CCOC[C@H]1Oc1ccccn1 | 2%

Screening results: PubChem, National Center for Advancing Translational Sciences (NCATS)
